Among the data in publication PMC11062922 (Nature Chemical Biology, 2023) are potency estimated from few doses values, retold here.

Holding throughout (design): species or system human, MV4-11 + K-562 + COLO205 + SK-N-BE2 + OVCAR-8
The subject of test [1] is CHEK1. As to conditions: read-out: apparent Kd; compound concentrations:100 nM and 1000 nM (sheet 'Samples'); n = 1.
Test [2] relates to GRK6. Particulars: read-out: apparent Kd; compound concentrations:100 nM and 1000 nM (sheet 'Samples'); n = 1.
The subject of test [3] is PDGFRB. Particulars: read-out: apparent Kd; compound concentrations:100 nM and 1000 nM (sheet 'Samples'); n = 1.
Test [4] relates to RET. As to conditions: read-out: apparent Kd; compound concentrations:100 nM and 1000 nM (sheet 'Samples'); n = 1.
For test [5], the system named is RPS6KA6. As to conditions: read-out: apparent Kd; compound concentrations:100 nM and 1000 nM (sheet 'Samples'); n = 1.
The subject of test [6] is DCTPP1. As to conditions: read-out: apparent Kd; compound concentrations:100 nM and 1000 nM (sheet 'Samples'); n = 1.
Test [7] relates to NQO1. As to conditions: read-out: apparent Kd; compound concentrations:100 nM and 1000 nM (sheet 'Samples'); n = 1.
Test [8] deals with EPHB4. Particulars: read-out: apparent Kd; compound concentrations:100 nM and 1000 nM (sheet 'Samples'); n = 1.
Test [9] concerns ERCC2. Particulars: read-out: apparent Kd; compound concentrations:100 nM and 1000 nM (sheet 'Samples'); n = 1.
For test [10], the system named is FER. Particulars: read-out: apparent Kd; compound concentrations:100 nM and 1000 nM (sheet 'Samples'); n = 1.
For test [11], the system named is PTK2B. As to conditions: read-out: apparent Kd; compound concentrations:100 nM and 1000 nM (sheet 'Samples'); n = 1.
Test [12] deals with TNK1. As to conditions: read-out: apparent Kd; compound concentrations:100 nM and 1000 nM (sheet 'Samples'); n = 1.
Test [13] deals with TNK2. Particulars: read-out: apparent Kd; compound concentrations:100 nM and 1000 nM (sheet 'Samples'); n = 1.
Test [14] relates to GAK. As to conditions: read-out: apparent Kd; compound concentrations:100 nM and 1000 nM (sheet 'Samples'); n = 1.
The subject of test [15] is MAPK10. As to conditions: read-out: apparent Kd; compound concentrations:100 nM and 1000 nM (sheet 'Samples'); n = 1.
In test [16] the test system is MTOR. As to conditions: read-out: apparent Kd; compound concentrations:100 nM and 1000 nM (sheet 'Samples'); n = 1.
In test [17] the test system is MYLK3. As to conditions: read-out: apparent Kd; compound concentrations:100 nM and 1000 nM (sheet 'Samples'); n = 1.
In test [18] the test system is PIK3CA. Particulars: read-out: apparent Kd; compound concentrations:100 nM and 1000 nM (sheet 'Samples'); n = 1.
Test [19] relates to PLK4. As to conditions: read-out: apparent Kd; compound concentrations:100 nM and 1000 nM (sheet 'Samples'); n = 1.
The test system of test [20] is PRKACG. Particulars: read-out: apparent Kd; compound concentrations:100 nM and 1000 nM (sheet 'Samples'); n = 1.
In test [21] the test system is PRKAG2. Particulars: read-out: apparent Kd; compound concentrations:100 nM and 1000 nM (sheet 'Samples'); n = 1.
In test [22] the test system is SIK2. As to conditions: read-out: apparent Kd; compound concentrations:100 nM and 1000 nM (sheet 'Samples'); n = 1.
The test system of test [23] is TNIK. Particulars: read-out: apparent Kd; compound concentrations:100 nM and 1000 nM (sheet 'Samples'); n = 1.
Test [24] has as its system GSK3A. Particulars: read-out: apparent Kd; compound concentrations:100 nM and 1000 nM (sheet 'Samples'); n = 1.
The test system of test [25] is GSK3B. Particulars: read-out: apparent Kd; compound concentrations:100 nM and 1000 nM (sheet 'Samples'); n = 1.
Test [26] relates to MAP2K2. Particulars: read-out: apparent Kd; compound concentrations:100 nM and 1000 nM (sheet 'Samples'); n = 1.
For test [27], the system named is SKIV2L2. As to conditions: read-out: apparent Kd; compound concentrations:100 nM and 1000 nM (sheet 'Samples'); n = 1.
Test [28] concerns MAP3K1. Particulars: read-out: apparent Kd; compound concentrations:100 nM and 1000 nM (sheet 'Samples'); n = 1.
Test [29] relates to NUAK2. Particulars: read-out: apparent Kd; compound concentrations:100 nM and 1000 nM (sheet 'Samples'); n = 1.
For test [30], the system named is PIK3CD. Particulars: read-out: apparent Kd; compound concentrations:100 nM and 1000 nM (sheet 'Samples'); n = 1.
Test [31] relates to PLK1. As to conditions: read-out: apparent Kd; compound concentrations: 100 nM and 1000 nM (sheet 'Samples'), CATDS: 0.443689991043278; n = 1.

Consider `COc1cc(Nc2cnc(C#N)c(O[C@H](C)CN(C)C)n2)ncc1-c1cnn(C)c1` [CCT244747], for which the potency estimated from few doses in test [1] was 0.0397 µM; in test [2], 1.23 µM; in [3], 1.49 µM; in test [4], 0.112 µM; in test [5], 0.46 µM.
For the compound `CC(C)NC(=O)N1CC[C@H](NC2=Nc3cc(F)ccc3N(CC(F)F)c3ccc(Cl)cc32)C1` [NVS-PAK1-1], the potency estimated from few doses is 2.22 µM in [6] and 1.34 µM in test [7].
Consider `O=C(Nc1c(F)cccc1F)c1cc(C(=O)c2ccccc2F)c[nH]1` [GSK1326180A], for which the potency estimated from few doses in [8] was 1.31 µM; in test [9], 0.984 µM; in test [10] it was 0.92 µM; in test [11], 1.07 µM; in test [12], 0.87 µM; in test [13], 0.898 µM.
As to `COc1ccc2[nH]c3c4[nH]c5ccc(OC)cc5c4c4c(c3c2c1)C(=O)NC4=O` [GW296115X], the potency estimated from few doses in test [14] was 0.543 µM; in test [15] it was 1.05 µM; in test [16], 0.741 µM; in test [17], 0.834 µM; in test [18], 0.254 µM; in test [19], 0.581 µM. For the same compound, the potency estimated from few doses in test [20] is 0.655 µM; in test [21], 1.67 µM; in test [22], 0.923 µM; in test [23], 1.7 µM.
As to `O=C1NC(=O)C(c2ccc(Cl)cc2)=C1Nc1ccc(Cl)c(C(=O)O)c1` [SB-360741], the potency estimated from few doses in [24] is 0.601 µM; in test [25], 1.31 µM; in test [26] it was 0.14 µM; in [27] it was 1.36 µM.
With `C[C@@H](Oc1cc(-n2cnc3ccc(CN4CCN(C)CC4)cc32)sc1C(N)=O)c1ccccc1C(F)(F)F` [GSK461364], the potency estimated from few doses in test [28] is 0.102 µM; in [29], 1.28 µM; in test [30], 0.214 µM; in test [31], 0.0421 µM.
